# Screening data deposited in PubChem by several laboratories.
# Most compounds without a hit are left out; they make up all but 4.5% or so of the library.
# Mdm2-MdmX inh – human Mdm2/MdmX binding inhibition | SaOS-2 split-luciferase Mdm2/MdmX complementation, luminescence | inhibition, % at 8 µM | 330,000 tested, 3% active | AID 485346;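 active = inhibition of at least 50% at 8 µM in the primary screen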
# Target sequence (O15151 whole entry, looked up): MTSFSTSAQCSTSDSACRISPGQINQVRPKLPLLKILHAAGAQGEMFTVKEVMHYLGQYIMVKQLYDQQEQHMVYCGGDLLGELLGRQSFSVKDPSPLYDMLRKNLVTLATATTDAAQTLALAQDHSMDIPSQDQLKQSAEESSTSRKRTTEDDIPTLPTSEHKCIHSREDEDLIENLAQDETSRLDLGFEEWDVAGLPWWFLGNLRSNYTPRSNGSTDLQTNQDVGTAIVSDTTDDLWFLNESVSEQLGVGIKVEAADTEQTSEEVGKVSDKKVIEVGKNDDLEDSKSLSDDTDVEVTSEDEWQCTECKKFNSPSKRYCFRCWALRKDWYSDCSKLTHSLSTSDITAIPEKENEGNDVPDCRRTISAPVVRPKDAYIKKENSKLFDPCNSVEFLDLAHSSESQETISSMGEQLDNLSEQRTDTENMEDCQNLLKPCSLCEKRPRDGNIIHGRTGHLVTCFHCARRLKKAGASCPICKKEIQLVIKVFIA
# Target sequence (Q00987 whole entry, looked up): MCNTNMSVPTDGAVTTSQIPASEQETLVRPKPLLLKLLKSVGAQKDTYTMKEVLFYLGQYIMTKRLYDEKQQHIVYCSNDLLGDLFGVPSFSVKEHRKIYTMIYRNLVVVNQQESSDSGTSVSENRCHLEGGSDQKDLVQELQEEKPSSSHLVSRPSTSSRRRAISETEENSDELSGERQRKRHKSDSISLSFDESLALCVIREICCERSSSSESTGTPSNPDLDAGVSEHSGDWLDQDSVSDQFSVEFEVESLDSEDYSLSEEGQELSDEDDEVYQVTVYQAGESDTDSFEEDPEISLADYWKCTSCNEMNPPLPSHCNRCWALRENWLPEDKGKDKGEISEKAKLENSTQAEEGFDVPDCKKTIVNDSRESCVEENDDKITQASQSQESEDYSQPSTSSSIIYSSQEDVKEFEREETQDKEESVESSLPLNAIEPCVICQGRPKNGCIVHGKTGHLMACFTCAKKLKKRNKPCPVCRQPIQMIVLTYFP
# CSC inhib – blocks cancer stem cells | inhibition, % at 7.5 µM | cancer stem cell-like cells viability, luminescence | AID 2717 | 300,000 tested, 1.1% active; in the data active = inhibition above about 75%; inconclusive = no clear call, values can overlap the other calls; tested in HMLE shEcad cells
# Gli-Sufu antag – antagonists of Gli-Sufu signaling; 340,000 tested, 0.74% active; inhibition, % at 5 µM; Sufu-KO-LIGHT fibroblasts, Gli luciferase reporter luminescence; AID 588413;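 active = inhibition above about 55%, limit read from the data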
# 697 NFkB inh – inhibitors of the PMA/ionomycin-induced NF-kB reporter in 697 B cells; AID 435022; 330,000 tested, 0.33% active; inhibition, % at 4 µM; 697 B-cell NF-kB luciferase reporter, 16 h; in the data active = inhibition above about 35%
# aSyn 5UTR inh – MLPCN primary screen, SNCA 5' untranslated region | 300,000 tested, 0.82% active | inhibition, % (tested at 7.5 µM) | alpha-synuclein 5'UTR reporter, inhibitor activity; in the data active = inhibition above about 60%; inconclusive = no clear call, values can overlap the other calls;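 note: H4 neuroglioblastoma cells stably carrying SNCA 5'UTR luciferase fusion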
# Jurkat NFkB inh – inhibitors of the PMA/ionomycin-induced NF-kB reporter in Jurkat cells. PMA/ionomycin-induced NF-kB luciferase reporter, luminescence. 330,000 tested, 0.53% active. inhibition, % at 4 µM. AID 435003; in the data active = inhibition above about 50%
# Mdm2 MdmX conf – confirmation of human Mdm2/MdmX interaction inhibitors; 10,000 tested, 55% active; inhibition, % at 8 µM; shares compounds with Mdm2-MdmX inh; Mdm2-MdmX binding, luminescent assay; in the data active = inhibition above about 40%
# FLuc counter – inhibits full-length luciferase, flagging false Mdm2/MdmX hits | 6,200 tested, 77% active | SaOS-2 full-length luciferase counterscreen, luminescence | AID 504607 | inhibition, % at 8 µM | shares compounds with Mdm2-MdmX inh;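 active = mean inhibition at 8 µM reaching about 37%, which flags the compound as non-specific, limit read from the data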;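 note: p53-null SaOS-2 cells with luciferase driven by a doxycycline-inducible promoter; compound on cells about two nights before reading with doxycycline added after day one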
# A number is an active result; . = inactive; ? = inconclusive; / = no result given.
SMILES,Mdm2-MdmX inh,CSC inhib,Gli-Sufu antag,697 NFkB inh,aSyn 5UTR inh,Jurkat NFkB inh,Mdm2 MdmX conf,FLuc counter
CC(C)(C)[C@@H]1COC(=O)[C@H](Cc2ccc(F)cc2)CC/C=C\C[C@@H](CC(=O)NCCO)C(=O)N1,.,/,.,.,/,.,/,/
CC(=O)Nc1cc(-c2nn(C)c(=O)c3ccccc23)ccc1N1CCOCC1,.,.,.,.,.,.,/,/
O=C(O)/C=C/C(=O)N1CCN(c2cccc(Cl)c2)CC1,.,.,.,.,.,.,/,/
COc1ccc(/C=C/C(=O)c2cc(F)ccc2OC(=O)c2ccc(OC)c(OC)c2)cc1OC,.,.,.,.,.,.,/,/
COc1ccc(C2c3ccc4ccccc4c3Oc3ncn(CCCO)c(=N)c32)cc1OC (centres undefined),78,.,.,.,.,.,71,48
C/C(=N\NC(=O)c1c(Cl)cnn1C)c1ccc(NC(=O)c2ccncc2)cc1,.,.,.,.,.,.,/,/
COc1cccc(C(=S)N2CCCC2)c1OC,.,.,.,.,.,.,/,/
Cc1nnc(Sc2nc3ccccc3o2)c2ccccc12,.,.,.,.,.,.,/,/
O=C(Nc1cc2c3c(c1)CC(=O)N3CCC2)c1ccccc1Br,.,.,.,.,.,.,/,/
CC(C)CCNC(=O)C1CCN(S(=O)(=O)c2ccc3c(c2)CC(C)N3C(=O)C2CCC2)CC1 (centres undefined),.,.,.,.,.,.,/,/
CCCc1cc(=O)[nH]c(SCC(=O)Nc2sc3c(c2C#N)CCC(C)C3)n1 (centres undefined),.,.,.,.,.,.,/,/
Cc1cc(C)n(-c2ccc(C(=O)OCC(=O)c3ccc(Br)s3)cc2)n1,.,.,.,.,.,.,/,/
COc1ccc(-n2nc(C(=O)NCc3ccco3)c3c4ccccc4n(C)c3c2=O)cc1Cl,57,.,.,.,.,.,.,/
CCn1cc([N+](=O)[O-])c(C(=O)Nc2nc(-c3ccc(C)cc3)c(C)s2)n1,55,102,.,.,.,.,.,/
O=C(CCl)N(CCc1ccccc1)CCc1ccccc1,90.6,/,.,.,.,.,.,/
CC(=O)Nc1ccc2c(c1)nc(CCNC(=O)c1ccco1)n2C,.,.,.,.,.,.,/,/
Cc1ccc(C)c(OCCC(=O)N2CCN(S(=O)(=O)c3cc(C)ccc3C)CC2)c1,.,.,.,.,.,.,/,/
COc1ccc(-c2cc(-c3ccccc3)nc(NN)n2)cc1OC,.,.,.,.,.,.,/,/
Cc1ccccc1C(=O)c1cccn1CC(=O)NCCN1CCN(c2cccc(C)c2C)CC1,79,.,.,.,.,.,48,59
C=CCn1c(N2CCN(c3ccc(OC)cc3)CC2)nc2c1c(=O)[nH]c(=O)n2C,.,.,.,.,.,.,/,/
CCCCN1CCC(=O)C(C(=O)OCC)=C1C(=O)OCC,/,/,.,/,/,/,/,/
C=C[C@@H]1c2cccc(C)c2N(S(=O)(=O)c2ccc(C)cc2)[C@H](c2ccc(OC(C)=O)cc2)C1(C#N)C#N,51,107,.,.,/,.,.,/
CC1CCN(C(=O)c2[nH]cnc2C(=O)N2CCN(c3ccccc3)CC2)CC1,.,.,.,.,/,.,/,/
CCO[C@@H]1OC(C(=O)N2CCN(Cc3ccc4c(c3)OCO4)CC2)=C[C@H](C2CC2)[C@H]1CCCO,.,.,.,.,.,.,/,/
CS(=O)(=O)c1nc([N+](=O)[O-])nn1CCCc1ccccc1,55,.,.,.,.,.,.,/
SMILES,Mdm2-MdmX inh,CSC inhib,Gli-Sufu antag,697 NFkB inh,aSyn 5UTR inh,Jurkat NFkB inh,Mdm2 MdmX conf,FLuc counter
CCC(=O)Nc1ccc(NC(=S)NC(=O)c2oc3ccccc3c2C)cc1,72,.,.,.,.,.,.,/
CC(=O)Nc1ccc(NC(=S)NC(=O)c2oc3ccccc3c2C)cc1,62,.,.,.,.,.,.,/
CC(C)C[C@H](NC(=O)c1nc[nH]c1C(=O)N[C@@H](CC(C)C)C(=O)OC(C)(C)C)C(=O)OCc1ccccc1,64,.,.,.,?,.,.,/
O=C(Nc1ccc(Cl)c([N+](=O)[O-])c1)C(Sc1ccccc1)c1ccccc1 (centres undefined),88,.,.,.,.,.,82,.
COc1ccc2c(c1)c(CCNNC(=O)C(C)(C)C)c(C)n2C(=O)c1ccc(Cl)cc1,.,/,.,.,.,.,/,/
CCOC(=O)Cc1csc(SCC(=O)NC2CCS(=O)(=O)C2)n1 (centres undefined),.,/,.,.,/,.,/,/
COc1ccc(-c2c(C)nn3c(N4CCN(Cc5ccccc5)CC4)cc(C)nc23)cc1OC,50,.,.,.,.,.,.,/
COC(=O)c1ccc(CSc2nc3ccc(S(=O)(=O)N4CCOCC4)cc3[nH]2)cc1,.,.,.,.,.,.,/,/
O=C1NC(=Nc2cccnc2)S/C1=C/c1ccc(F)cc1,51,.,.,.,.,.,.,/
NS(=O)(=O)c1cc(Cl)c(NC(=O)COC(=O)c2ccccn2)c(Cl)c1,.,.,.,.,/,.,/,/
CCOc1ccc(-n2c(SCC(=O)Nc3nccs3)nc3c(c2=O)SCC3)cc1,59,.,.,.,?,.,.,/
CN1C(=O)/C(=C\c2cc(N=Nc3ccccc3)ccc2O)SC1=S,91,.,.,.,.,.,54,.
N=c1c2c(-c3ccccc3)c(-c3ccccc3)n(Cc3ccco3)c2ncn1Cc1ccco1,98,.,.,.,.,.,46,.
COc1cccc(NC(=O)C2C3C=CC(C3)C2C(=O)O)c1 (centres undefined),.,.,.,.,.,.,/,/
COc1cc(CCN2C(=O)N[C@@H](CCc3ccccc3)C(C(C)=O)=C2C)cc(OC)c1OC,.,.,.,.,/,.,/,/
CCOC(=O)C1=C(C)N=c2s/c(=C/c3cccc([N+](=O)[O-])c3O)c(=O)n2C1c1cc(OC)c(OC)c(OC)c1 (centres undefined),52,.,.,.,.,.,.,/
COc1ccccc1NS(=O)(=O)c1ccc(O)c(C(=O)OCC(=O)Nc2ccccc2F)c1,.,.,.,.,.,.,/,/
CCc1ccc(NC(=O)Cn2c(=O)c3cccn3c3ccccc32)cc1,66.4,.,.,.,.,.,60.5,54.6
COc1cc2ccccc2cc1C(=O)NC1CCCC1,.,.,.,.,/,.,/,/
CCOc1ccc(CN(C)C(=O)CCNC(=O)c2ccco2)cc1,.,.,.,.,/,.,/,/
COc1ccc(-c2csc3ncnc(NCCN4CCOCC4)c23)cc1,61,.,.,.,.,.,65,36
Cc1cc(C)cc(C(=O)Nc2nc3ccccc3[nH]2)c1,.,.,.,.,.,.,/,/
CC(=O)c1cccc(NS(=O)(=O)c2cc(-c3cnc(C4CC4)o3)ccc2C)c1,56.7,?,.,.,.,.,60.5,61.4
CCCC[C@@H]1C=C(C(=O)O)[C@H](c2ccc(Cl)cc2)N1S(=O)(=O)c1ccc(C)cc1,.,.,.,.,/,.,/,/
CNC(=S)NNC(=O)c1sc(-c2cc(C)on2)nc1C,.,.,.,.,.,.,/,/
